These results are taken from PubChem BioAssay AID504834 (National Center for Advancing Translational Sciences (NCATS), 2011).

About 22,000 (6.9%) of roughly 320,000 compounds were called active. Where a call stands in place of a potency, no number is given. Roughly 27% stayed inconclusive and do not appear here. This is one part of a sample in which actives are shown more often than they occur. The call rests on the fitted dose curve; in most records, active means well fitted inhibition curve with a large enough effect; inconclusive means small, poorly fitted or top-dose-only effect, or another doubt; inactive means no such curve, though single readings can be large or run the other way.
Potency means the concentration at half of the fitted maximal effect.

The experiment is described as follows: Primary qHTS for delayed death inhibitors of the malarial parasite plastid, 96 hour incubation. The conditions noted are these: P. falciparum luciferase reporter growth; series mostly up to 28.7 µM. The essentials:
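Two-generation exposure (96 h) targets delayed-death phenotype. Reporter parasites carrying integrated firefly luciferase, in red cells at 2% hematocrit and 0.05% parasitemia final, kept at 37 C, 5% CO2; luminescence loss indicates inhibition.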
With `C=CCNC(=S)N1CCc2[nH]c3ccccc3c2C1`, the Potency result was “inactive”.
The same measure for `CC(C)c1c(C(=O)N/N=C/c2ccccc2C(=O)O)nnn1-c1nonc1N`: “inactive”.
As for `CC(=O)c1sc(NC(=O)c2ccc(C)cc2)nc1C`, the Potency result was “inactive”.
With `COc1ccc(CNC(=O)C2CCN(S(=O)(=O)c3ccc(SC)cc3)CC2)cc1` the entry was “inactive”; with `COc1cc(NC(=O)C2=CC(c3ccc(C)cc3)=NS(=O)(=O)N2C)cc(OC)c1OC`, “inactive”.
With `CC(C)CCNC(=O)c1ccc2c(Cl)c3c(nc2c1)CCC3` the entry was “inactive”; with `Cc1ccc(S(=O)(=O)N(CC(=O)N2CCc3ccccc3C2)c2cccc(Cl)c2)cc1`, 8.28 µM (active).
With `CCCCN(CCCC)CCNC(=O)CN1C(=O)COc2ccc(S(=O)(=O)N3CCOCC3)cc21` the entry was “inactive”; with `COc1cc(/C=N/N2CCN(c3ccccc3)CC2)ccc1OC(C)=O`, “inactive”.
As for `CC(=O)c1ccc(NC(=O)C2CC(=O)Nc3nc4ccccc4n32)cc1` (configuration not stated), the Potency result was “inactive”.
The same measure for `CCOc1ccc(S(=O)(=O)N2CCN=C2Cc2ccccc2)cc1C`: “inactive”; for `Cc1ccc(N2CC(C(=O)N3CCC4(CC3)CC(=O)c3ccccc3O4)CC2=O)cc1C` (configuration not stated): 11.7 µM (active); for `O=C(CN1C(=O)NC2(CCCC2)C1=O)OCCOc1ccc(F)cc1`: “inactive”.
In the case of `CCOc1ccccc1-c1nc(CN2CCC(C(=O)N3CCOCC3)CC2)c(C)o1`, the Potency was 11.7 µM (active).
The same measure for `CC(C)c1ccc(/C=C2\NC(=O)NC2=O)cc1`: “inactive”; for `N#Cc1ccc(/C=C2\CCn3c2nc2cc(C(=O)O)ccc2c3=O)cc1`: “inactive”; for `O=C(CCCCCNC(=O)c1ccccc1)N/N=C/c1ccccc1`: 1.47 µM (active).
The same measure for `COc1cc(OC)cc(C(=O)NNC(=O)CNC(=O)c2ccc(Br)o2)c1`: “inactive”; for `Cc1c(C(=O)N/N=C/c2ccccc2)[nH]c2c([N+](=O)[O-])cccc12`: “inactive”.
With `Cc1cccc(NC(=S)NCCc2ccc(Cl)cc2)c1C` the entry was “inactive”; with `COc1ccc(CCNC(=O)C2CCN(c3nn4c(=O)cc(C)nc4s3)CC2)cc1OC`, “inactive”.
In the case of `Cc1cc(N2CCCC2)n2nc(C)c(-c3ccccc3)c2n1`, the Potency result was “inactive”.
Consider `Cc1cc(C)c2c(=O)[nH]c(SCC(=O)Nc3ccc(Br)cc3)nc2n1`, for which the Potency result is “inactive”.
The same measure for `c1ccc(-c2cc(-c3ccccc3)[nH]n2)cc1`: “inactive”; for `C=CCn1c(SCC(=O)NC)nnc1C12CC3CC(CC(C3)C1)C2`: 11.7 µM (active); for `Cc1ccc(Cl)c(OCC(=O)NN2CCN(C)CC2)c1`: “inactive”.
With `CC(=O)OC(COc1ccc(F)cc1)Cn1cnc2ccccc21` (configuration not stated) the entry was “inactive”.
The same measure for `CCOc1ccc(NS(=O)(=O)c2ccc(C(=O)NCC(c3ccccc3OC)N3CCCC3)cc2)cc1` (configuration not stated): 14.7 µM (active); for `CC12CCC(=O)N1C(C(=O)Nc1ccc(F)c(F)c1F)CS2` (configuration not stated): “inactive”.
Consider `Cc1cc(C)c(S(=O)(=O)N(C)CC(=O)NCC2CCCO2)c(C)c1` (configuration not stated), for which the Potency result was “inactive”.
As for `Cc1ccc(F)c(NC(=O)CCOc2ccccc2C)c1`, the Potency result was “inactive”.
The same measure for `O=S(=O)(O)c1nc2ccccc2n1Cc1ccc(Cl)cc1Cl`: “inactive”.
The same measure for `COc1ccc(N(CC(=O)Nc2cccc3ccccc23)S(C)(=O)=O)c(OC)c1`: “inactive”; for `O=C(Nc1ccccc1)N(Cc1cccnc1)Cc1ccco1`: “inactive”; for `COc1ccc(C)cc1-n1nnnc1SCC(=O)c1cc(C)n(Cc2ccco2)c1C`: 10.4 µM (active).
With `O=C(COC(=O)Cc1ccc(F)cc1)Nc1cc(S(=O)(=O)N2CCOCC2)ccc1N1CCCC1` the entry was “inactive”; with `Cn1c2c(c(=O)n(C)c1=O)[C@@H]1c3c(ccc4ccccc34)OC[C@@H]1CO2`, “inactive”; with `CCc1cc2c(=O)n(-c3ccccc3)c(SCC(=O)O)nc2s1`, “inactive”.
As to `Cc1ccc2cc(/C=N/NC(=O)[C@@H]3CCCN3)c(Cl)nc2c1`, the Potency entry was “inactive”.
The same measure for `Cc1ccc(Oc2nc3ccccc3n3c(C)nnc23)cc1`: “inactive”; for `O=C(Cc1cccs1)Nc1ccc([N+](=O)[O-])cc1`: “inactive”; for `COC(=O)c1c(NC(=O)c2ccccc2F)sc2c1C(C(=O)OC)CC2` (configuration not stated): “inactive”.
`CC(=O)Nc1ccc(NC(=O)COc2ccccc2C(=O)Nc2cccc(Cl)c2Cl)cc1`: the Potency result was “inactive”.
The same measure for `CSc1nccc(NC(=O)c2ccc(C(C)(C)C)cc2)n1`: “inactive”.
As for `CCC1CCCCN1C(=S)Nc1ccc(SC(F)F)cc1` (configuration not stated), the Potency result was “inactive”.
With `COc1ccc(C(=O)OCC(=O)c2ccc(C)c(S(=O)(=O)N3CCOCC3)c2)cc1OC` the entry was “inactive”; with `O=C(c1ccc[nH]c1=S)N1CCN(S(=O)(=O)c2ccc(Br)cc2Cl)CC1`, “inactive”.
With `O=C(NCc1ccncc1)c1cccc(NS(=O)(=O)c2ccc(F)c(F)c2)c1` the entry was “inactive”; with `C/C(=N/NC(=O)c1ccc(Br)o1)c1ccc(C)o1`, “inactive”; with `Cc1nn(-c2ccccc2)c(C)c1NC(=O)CCl`, 3.7 µM (active).
The same measure for `CCC(C(=O)OCCN(CC)CC)c1ccccc1` (configuration not stated): “inactive”.
`O=C(CN1CCN(c2ccccn2)CC1)Nc1ccc(Br)cc1`: the Potency result was “inactive”.
The same measure for `CNS(=O)(=O)c1cnccc1N1CCN(c2cccc(C)c2)CC1`: 10.4 µM (active); for `OC(c1nc2ccccc2[nH]1)C(O)C(O)C(O)c1nc2ccccc2[nH]1` (configuration not stated): “inactive”; for `COc1ccc(Cl)cc1NC(=O)NCC1CCN(Cc2ccccc2F)CC1`: “inactive”.
For the compound `COc1ccc(-c2cc(C(F)(F)F)nc(NCc3cccnc3)n2)cc1`, the Potency is 13.1 µM (active).
`O=S(=O)(NC(=S)Nc1ccccc1)c1ccc(F)cc1`: the Potency entry is “inactive”.
With `Cc1nc2nc(C)c(CCC(=O)N3CCC4(CC3)OCCO4)c(C)n2n1` the figure was 11.7 µM (active).
Consider `COCCN1CCn2c(nc3cc(NS(C)(=O)=O)ccc32)C1`, for which the Potency entry was “inactive”.
The same measure for `CCOc1ccc(CCNC(=O)Nc2ccccc2)cc1OCC`: “inactive”; for `Cc1ccc(S(=O)(=O)NC(=O)COc2ccccc2C)cc1`: “inactive”.
With `COc1ccc(-n2ncc3c(SCC(=O)NNC(C)=O)ncnc32)cc1` the entry was “inactive”.
With `CCc1c(C)nc(N)n2c(SCC(=O)NC3CCCCC3)nnc12` the entry was “inactive”; with `CCCNC(=O)N1CCC(c2ccc3c(c2)OCO3)CC1`, “inactive”; with `O=C(Cc1ccc(S(=O)(=O)N2CCOCC2)s1)NCCC(c1ccccc1)c1ccccc1`, 7.38 µM (active).
As for `O=C(CCc1ccccc1Cl)Nc1ccc(S(=O)(=O)Nc2nccs2)cc1`, the Potency entry is “inactive”.
The same measure for `Cc1ccc(N2C(=O)NC(=O)C(CCc3ccncc3)(Cc3cccc(Cl)c3Cl)C2=O)cc1` (configuration not stated): 11.7 µM (active); for `COc1ccccc1CSc1nc2ccccc2[nH]1`: “inactive”.
The same measure for `CN(CC(=O)Nc1ccc(F)cc1)CC(=O)Nc1ccc(Cl)c(S(=O)(=O)N2CCOCC2)c1`: “inactive”; for `Cc1cccc2c1cnn2C(=O)CCC(=O)NC1CCCCC1`: 13.1 µM (active).
With `COc1cc(C2/C(=C(\O)c3ccc4c(c3)CC(C)O4)C(=O)C(=O)N2c2nnc(C)s2)cc(OC)c1OC` (configuration not stated) the entry was “inactive”; with `CCOCCCNC(=O)C(NC(=O)c1ccc(=O)[nH]c1)c1ccc(C)cc1` (configuration not stated), “inactive”.
Regarding `C=CC(COCc1ccccc1)N(Cc1ccccc1)S(=O)(=O)c1ccccc1Br` (configuration not stated), the Potency is 9.28 µM (active).
With `CCC(C)CCN1CCN=C1N(C)C` (configuration not stated) the entry was “inactive”.
The same measure for `Cc1cccn2c(=O)c3cc(C(=O)NCC4CCCO4)c(=N)n(Cc4ccc(F)cc4)c3nc12` (configuration not stated): 9.28 µM (active); for `Cc1ccc(-n2ncc3c2CC(C)(C)CC3NC(=O)Cc2c(C)noc2C)cc1` (configuration not stated): “inactive”; for `CC1COc2ccccc2N1C(=O)c1ccc(F)cc1` (configuration not stated): “inactive”.
For the compound `COc1ccc(C)cc1NC(=S)N1CCOCC1`, the Potency is 10.4 µM (active).
As to `COc1c(O)ccc2c1CN1CCc3cc4c(cc3C1C2)OCO4` (configuration not stated), the Potency is 3.29 µM (active).
With `O=C(O)C(c1ccccc1)N1C(=O)/C(=C\c2ccc(-c3cccc(Cl)c3)o2)SC1=S` (configuration not stated) the entry was “inactive”.
With `O=C(CCNC(=O)c1ccc(Br)cc1)Nc1cccc(S(=O)(=O)N2CCCCC2)c1` the entry was “inactive”.
With `COc1ccc(N2CCN(Cc3cc(=O)oc4ccc5ccccc5c34)CC2)cc1` the entry was “inactive”; with `O=C(Cc1ccc(Cl)cc1)NC(=S)Nc1ccccc1O`, “inactive”.
For the compound `CCCCNC(=O)C1(O)c2ccccc2NC(=O)N1c1ccc(Cl)cc1` (configuration not stated), the Potency entry is “inactive”.
With `O=C(NC1CCCC1)C1CCN(C(=O)Nc2cccc(Cl)c2)CC1` the entry was “inactive”.
With `O=C(NCC1CCCO1)c1cc2c([nH]c3ccccc32)c(-c2ccc(F)cc2)n1` (configuration not stated) the figure was 9.28 µM (active); with `O=C(Nc1cccnc1)c1cc([N+](=O)[O-])ccc1Cl`, “inactive”.
The same measure for `Cc1cc(C(F)(F)F)nn1CC(=O)N1CCCC1`: “inactive”.
With `CC1CCCCN1S(=O)(=O)c1ccc(C(=O)Nc2nnc(-c3cccs3)o2)cc1` (configuration not stated), the Potency result is “inactive”.
With `COc1ccc(C(=O)NNC(=S)NC(=O)c2ccccc2)cc1` the figure was 6.57 µM (active); with `CC12CN3CCN(CC(C3)/C1=N\NC(=O)c1ccccc1N)C2`, “inactive”.
With `CCOC(=O)CSc1ncc(-c2cccc(Cl)c2)cn1` the entry was “inactive”; with `COc1ccccc1CNC(=O)C1CCN(S(=O)(=O)c2ccc3c(c2)OCCO3)CC1`, “inactive”.
With `O=C(N1CCOCC1)N(Cc1ccccc1)c1ccccn1` the entry was “inactive”; with `COc1ccc(-c2cc(C(=O)n3cnc4ccccc43)c3ccccc3n2)cc1`, “inactive”; with `CCCCCN(C(=O)CCC(=O)OCCOc1ccc(OC)cc1)c1c(N)n(CCCC)c(=O)[nH]c1=O`, “inactive”.
On to `Cc1ccc(S(=O)(=O)NCCC(=O)NC2CCN(Cc3ccccc3)CC2)cc1`, for which the Potency result was “inactive”.
With `COc1ccccc1NC(=O)CN1CCN(S(=O)(=O)c2ccc(Br)cc2)CC1` the entry was “inactive”.
With `COc1ccc(C[C@H](C(=O)O)N2C(=O)c3ccc(C(=O)O)cc3C2=O)cc1` the entry was “inactive”; with `CC(C)n1c(=O)c(C=Nc2ccc(Br)cc2)c(O)n(Cc2ccco2)c1=O`, 10.4 µM (active); with `O=S(=O)(c1cc(Cl)ccc1Cl)N1CCN(Cc2ccco2)CC1`, “inactive”.
For the compound `Cn1c(-c2sc3cc(C(F)(F)F)cnc3c2-c2ccccc2)n[nH]c1=S`, the Potency entry is “inactive”.
